Rows were chosen to be rich in hits. Some 4.7% of all compounds tested hit in one or more screens of this group.
EBI2 block: EBI2 receptor antagonists, beta-arrestin recruitment, primary screen, cell-based, luminescence, 7a,25-OHC stimulation, uHTS | 360,000 compounds, 0.81% hits | 7a,25-OHC stimulated | G-protein coupled receptor 183 (Homo sapiens), P32249 | inhibition, % at 5 µM; in the data active means inhibition above about 38%;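 further: enzyme fragment complementation signal reports receptor beta-arrestin coupling in cells; 0% = agonist plus DMSO wells and 100% = wells without agonist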
Target sequence (P32249 whole entry, looked up, the tested form may be a part): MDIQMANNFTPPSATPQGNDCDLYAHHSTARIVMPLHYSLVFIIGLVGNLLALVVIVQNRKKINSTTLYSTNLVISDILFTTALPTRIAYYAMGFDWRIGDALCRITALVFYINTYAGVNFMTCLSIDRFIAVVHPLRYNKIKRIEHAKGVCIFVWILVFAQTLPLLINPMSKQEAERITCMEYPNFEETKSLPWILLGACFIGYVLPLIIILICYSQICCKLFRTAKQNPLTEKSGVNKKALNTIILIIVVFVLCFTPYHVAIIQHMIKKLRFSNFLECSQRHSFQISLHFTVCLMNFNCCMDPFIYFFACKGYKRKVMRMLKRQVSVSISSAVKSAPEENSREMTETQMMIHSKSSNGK
TIM10 inh: growth inhibitors of isogenic TIM10 control yeast, primary screen, counter-screen for tim10-1 yeast inhibitor project, luminescence, uHTS. AID 463195, 2010. inhibition, % at 10 µM. S. cerevisiae TIM10 strain growth, BacTiter-Glo luminescence, 24 h. 330,000 compounds, 1.4% hits;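 active means inhibition of 40% or more at the single tested concentration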;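 further: wild-type TIM10 isogenic control strain grown at permissive 25 °C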
tim10-1 inh: growth inhibitors of tim10-1 mutant yeast, primary screen, luminescence, uHTS. S. cerevisiae tim10-1 ts strain growth, BacTiter-Glo, 24 h. inhibition, % at 20 µM. 330,000 compounds, 2.2% hits. AID 463190, 2010;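 active means inhibition of at least 40%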;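 further: mutant grown at 25 °C; 0% = DMSO wells with yeast and 100% = wells holding no yeast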
PfHsp90 yeast 2: growth inhibition of PfHsp90-expressing yeast, primary screen, antimalarial PfHsp90 inhibitor project, S. cerevisiae, BacTiter-Glo luminescence, single point, set 2; AID 504621, 2011; 310,000 compounds, 0.32% hits; BacTiter-Glo ATP, 48 h; yeast lacking PDR1 and PDR3 efflux regulators; inhibition, % at 9.4 µM;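 active means every replicate shows inhibition above about 80%, whatever the replicate mean, limit read from the data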;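 further: 0% = DMSO neutral controls and 100% = 20 µM radicicol positive controls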
tim23-1 inh: growth inhibitors of tim23-1 mutant yeast, primary screen, luminescence, uHTS; S. cerevisiae tim23-1 growth, BacTiter-Glo luminescence, 24 h; inhibition, % at 20 µM; 330,000 compounds, 1.3% hits;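 active means growth inhibition of the mutant yeast at or above 50%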;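 further: temperature-sensitive mutant grown at 25 °C; plate controls were DMSO-treated mutant yeast for no effect and medium wells lacking yeast for full effect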
SKKanGAS inh: S. pyogenes SKKanGAS growth inhibitors in kanamycin, primary screen, streptokinase expression inhibitor project, SKKanGAS strain, BacTiter-Glo luminescence | 6 h | 300,000 compounds, 1.3% hits | inhibition, % at 7.5 µM;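 active means mean replicate score, as percent of positive control median, at least 50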;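 further: strain carries kanamycin resistance gene driven by streptokinase promoter and grows in 40 µg/ml kanamycin; loss of luminescence reflects streptokinase promoter inhibition or plain growth inhibition; 0% = median of DMSO wells and 100% = positive control at its reference dose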
TIM10 conf: growth inhibitors of wild-type TIM10 yeast, confirmation, counter-screen for tim10-1 synthetic lethality project, single concentration, luminescence, S. cerevisiae | shares compounds with TIM10 inh | S. cerevisiae tim10 strain growth, BacTiter-Glo luminescence, 24 h | inhibition, % at 10 µM | 4,600 compounds, 63% hits;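 active means inhibition of yeast growth at or above a set limit in either of two replicates at 10 µM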;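 further: this counterscreen used the strain with wild-type TIM10; 0% = yeast with DMSO and 100% = medium wells lacking yeast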
* hit, by the source's call; ? = inconclusive; nt = no result given.

SMILES	EBI2 block	TIM10 inh	tim10-1 inh	PfHsp90 yeast 2	tim23-1 inh	SKKanGAS inh	TIM10 conf
N/C(=N\OC(=O)/C=C/c1ccccc1Cl)c1ccccn1	-11.2	50.5*	35.9	-19.1	48.5	-9.4	55.4*
O=C(CSc1nnc(-c2cccs2)n1CC1CCCO1)c1cc2ccccc2o1 (configuration not stated)	11.1	41.1*	30.6	?	19.2	6.0	-26.2
COc1cnc(-c2ccccn2)nc1Oc1cccc(Cl)c1	-9.7	45.6*	39.5	1.0	43.9	-9.8	49.0*
COc1ccc(Nc2nc(C)cc(C)c2C(N)=O)c(OC)c1	2.9	8.8	8.3	4.2	6.8	13.1	nt
COc1c(Cl)cc(Cl)cc1/C=N/NC(=O)c1nnn(-c2nonc2N)c1CN1CCC(C)CC1	7.5	7.4	29.2	23.2	-0.3	24.6	nt
COc1cc2c(cc1NC(=O)CN(C)Cc1nc3ccccc3c(=O)[nH]1)oc1ccccc12	5.1	41.7*	26.7	nt	26.5	19.9	-24.8
NNC(=O)COc1ccc(F)cc1	-9.9	3.8	8.5	20.7	10.2	1.4	nt
CCOc1ccc(/C=N/n2c(SC)nnc2-c2ccccc2)cc1OCC	-8.3	43.2*	14.0	-16.3	19.2	-1.4	21.0
COc1ccccc1-c1c(C)nn2c(N3CCC(C)CC3)cc(C)nc12	3.2	40.4*	38.4	6.0	48.5	-6.8	46.9*
COc1cc(C(=O)NCCNC(=O)C2CCCNC2=O)cc(OC)c1OC (configuration not stated)	-2.7	40.3*	9.5	23.8	10.8	-7.5	-11.9
O=C1NC(=S)S/C1=C/c1ccc(N2CCOCC2)o1	-0.4	6.6	-0.8	6.8	-1.5	25.6	nt
CCN(CC)c1ccc(C(=S)NC2CCCCC2)cc1	8.0	45.8*	32.4	-0.7	24.4	0.3	27.6
COc1cc(OC)c(N2CC(C(=O)Nc3cccc(C(=O)NC4CC4)c3)CC2=O)cc1Cl (configuration not stated)	-4.8	82.1*	-1.2	-7.3	-3.8	nt	-3.6
CSc1nc(COC(=O)NC(C)C)c(COC(=O)NC(C)C)n1Cc1ccccc1	-3.9	nt	nt	nt	nt	nt	nt
CC(C)CN1C(=O)C(=O)N(CC(=O)Nc2cc(Cl)ccc2Oc2ccccc2)C1=O	-0.2	42.8*	34.9	nt	28.4	14.3	38.5*
O=C(C=Cc1ccco1)c1cc(Cl)ccc1O	-6.0	nt	nt	2.2	nt	nt	nt
C=CCNC(=O)/C(C#N)=C/c1ccc(C(=O)O)cc1	-12.0	-2.1	4.9	0.5	11.6	-3.2	nt
O=c1c2c(nc3nc(NCc4cccc5ccccc45)[nH]n13)CCC2	-4.6	2.2	-0.5	0.2	7.6	0.4	nt
O=C(Nc1cccnc1)c1ccc([N+](=O)[O-])s1	-30.1	56.0*	13.5	-1.3	44.3	nt	52.8*
Cc1cc(C(=O)Nc2ccc(Nc3ccccc3)cc2)ccc1[N+](=O)[O-]	8.6	-3.6	-13.4	-19.6	-2.2	0.7	nt
CCc1ccc(-c2csc(NC(=O)c3cccnc3)n2)cc1	7.5	-15.3	22.7	-31.0	12.8	-11.4	nt
CCN(CC(=O)Nc1cc(OC)ccc1OC)Cc1nc2ccccc2c(=O)[nH]1	6.6	3.0	15.1	-44.8	14.4	-3.4	nt
Cc1ccc(-n2nnc3c(=O)oc4ccccc4c32)cc1	-19.3	77.5*	11.8	-13.0	47.4	-0.5	90.9*
CC(C)(C)c1ccc(-n2nc(C#N)c(Cl)cc2=O)cc1	82.5*	47.7*	20.5	100.1*	-35.9	-11.6	47.3*
O=C(CN1C(=O)c2ccccc2S1(=O)=O)Nc1cc(S(=O)(=O)N2CCCCC2)ccc1Cl	-2.4	7.6	1.9	19.7	4.7	nt	nt
SMILES	EBI2 block	TIM10 inh	tim10-1 inh	PfHsp90 yeast 2	tim23-1 inh	SKKanGAS inh	TIM10 conf
O=C(Nc1ccc(Cl)cc1)N1CCC(c2nc(-c3ccccc3Cl)no2)CC1	42.4	47.9*	30.1	-12.2	-6.1	34.9	19.4
Cc1nc(N)nc(N)c1-c1ccc(Cl)c(Cl)c1	-6.1	nt	nt	-34.5	nt	nt	nt
O=C(NNC(=O)c1cc(-c2ccccc2)nc2ccccc12)Nc1cccc(Cl)c1	-5.8	8.1	19.9	-22.6	22.0	?	nt
O=C(Nc1ccc2oc(-c3ccccc3)nc2c1)c1ccc2c(c1)OCCO2	19.2	45.8*	31.5	24.5	49.6	16.5	52.5*
C=CCn1c(SCc2c(Cl)cccc2Cl)nnc1-c1cccnc1	7.0	40.6*	38.7	-2.9	26.9	5.3	16.9
Cc1ccc2[nH]c(C)c(/C=N/Nc3nc4ccccc4s3)c2c1	31.0	41.9*	39.2	105.8*	48.1	6.4	59.2*
CCOC(=O)N1CCN(C(=O)c2ccc3c(c2)sc2nc(-c4ccccc4)cn23)CC1	-7.1	44.5*	35.5	-14.1	39.7	14.4	52.8*
CSc1ccc2c(c1)N(CCC1CCCCN1C)c1ccccc1S2 (configuration not stated)	-7.8	52.5*	23.0	-5.7	17.0	11.0	29.1
O=C(N/N=C/c1nn(-c2ccccc2)cc1-c1ccccc1)c1ccncc1	11.4	40.4*	38.7	-19.5	27.8	-1.6	26.7
C/C(=N/OC(=O)c1c(-c2ccccc2Cl)noc1C)c1cnccn1	7.9	4.4	32.7	-3.4	1.7	-1.6	nt
Cc1cc(Sc2ncnc(N)c2[N+](=O)[O-])ncn1	0.6	42.4*	26.6	-3.0	30.2	0.1	26.8
CCN(CC)CCN(C(=O)/C=C/c1cccs1)c1nc2ccc(Cl)cc2s1	9.6	34.8	27.6	10.4	32.5	-1.2	nt
COc1cccc(-c2sc3ccc(OC)cc3c2C#CC2(O)CCCCC2)c1	6.7	13.0	14.8	-1.2	17.1	nt	nt
Cc1cc(C)cc(NC(=O)C2(c3ccccc3)CC2(Cl)Cl)c1 (configuration not stated)	12.7	40.6*	37.2	-31.1	38.0	18.8	40.1*
O=C(C/C=N\OCc1ccc(Cl)cc1Cl)Nc1ccccc1	-6.3	32.0	27.3	12.8	35.3	-0.5	nt
O=C(NCc1nc2ccccc2[nH]1)c1ccc(Cl)c(S(=O)(=O)N2CCCC2)c1	-3.9	-12.2	1.4	2.7	-6.5	5.0	nt
CCN(CC(=O)NCc1ccc(Cl)cc1)C(=O)C1CCN(S(=O)(=O)c2ccc(OC)c(OC)c2)CC1	-8.2	1.3	-19.4	nt	-7.3	5.3	nt

High-throughput results: PubChem, several laboratories
